Potency and affinity values are given separately. Inconclusive results are not listed. Active and inactive are the calls of the source.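 How the source made its calls: active means signal-lowering compounds whose fitted half-maximal concentration is at or below twice the top tested dose in every run; inconclusive means runs disagree, flat 30 to 70% inhibition, or poor curve fit; inactive means the rest.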

A short description of this experiment: CMV-driven luciferase expression suppression in HEK293 – cell-based, luminescence, dry powder, counter-screen for Pax8 inhibitor project, dose response (AID 743020).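 Further: HEK293 cells stably expressing the CMV luciferase reporter.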 The settings on record: HEK293 CMV-luciferase reporter, SteadyGlo luminescence, 24 h; series mostly up to 35 µM; activity change, negative = inhibition: at the top concentration. For orientation: Counterscreens check selectivity or assay interference.
Take `C[C@H](CO)N1C[C@H](C)[C@H](CN(C)Cc2ccc(Cl)c(Cl)c2)Oc2c(NS(=O)(=O)c3ccc(Cl)cc3)cccc2C1=O`: the “activity change, negative = inhibition” value is 3.59% (inactive).
In the case of `C[C@@H]1CN([C@H](C)CO)C(=O)c2cc(NC(=O)c3ccncc3)ccc2O[C@@H](C)CCCCO[C@H]1CN(C)Cc1ccc(C(F)(F)F)cc1`, the “activity change, negative = inhibition” value is -8.21% (inactive).
For `C[C@@H]1CN([C@@H](C)CO)C(=O)c2cc(NS(=O)(=O)c3ccc(Cl)cc3)ccc2O[C@@H](C)CCCCO[C@H]1CN(C)Cc1ccc(C(F)(F)F)cc1`, the “activity change, negative = inhibition” value was 3.27% (inactive).
`C[C@H]1CCCCO[C@@H](CN(C)C(=O)c2ccccc2)[C@@H](C)CN([C@@H](C)CO)C(=O)c2cc(NC(=O)Nc3ccc(C(F)(F)F)cc3)ccc2O1`: the “activity change, negative = inhibition” value is 6.75% (inactive).
Turning to `C[C@@H]1CN([C@@H](C)CO)C(=O)c2cc(NS(=O)(=O)c3ccccc3)ccc2O[C@@H](C)CCCCO[C@@H]1CN(C)Cc1ccc(C(F)(F)F)cc1`, the “activity change, negative = inhibition” value was -13.1% (inactive).
With `C[C@@H]1CN([C@H](C)CO)C(=O)c2cc(NC(=O)Nc3ccccc3)ccc2O[C@@H](C)CCCCO[C@H]1CN(C)Cc1ccc(Cl)c(Cl)c1`, the “activity change, negative = inhibition” value is -2.98% (inactive).
In the case of `C[C@@H]1CCCCO[C@@H](CN(C)Cc2ccc(Cl)c(Cl)c2)[C@H](C)CN([C@@H](C)CO)C(=O)c2cc(NC(=O)Cc3ccccc3)ccc2O1`, the “activity change, negative = inhibition” value is -4.11% (inactive).
In the case of `C[C@H]1CCCCO[C@H](CN(C)S(=O)(=O)c2ccc(Cl)cc2)[C@@H](C)CN([C@@H](C)CO)C(=O)c2cc(NS(=O)(=O)c3ccc(Cl)cc3)ccc2O1`, the “activity change, negative = inhibition” value is 2.31% (inactive).
For `C[C@@H]1CN([C@@H](C)CO)C(=O)c2cc(NC(=O)c3ccccc3)ccc2O[C@@H](C)CCCCO[C@H]1CN(C)Cc1ccc(C(F)(F)F)cc1` the value was -5.52% (inactive); for `C[C@@H]1CCCCO[C@H](CN(C)C)[C@H](C)CN([C@H](C)CO)C(=O)c2cc(NC(=O)Nc3cccc4ccccc34)ccc2O1`, 4.49% (inactive); for `C[C@H](CO)N1C[C@H](C)[C@@H](CN(C)C(=O)NC2CCCCC2)Oc2cc(C#Cc3ccc(F)cc3)ccc2S1(=O)=O`, 0.71% (inactive).
As to `C[C@H]1CCCCO[C@@H](CN(C)C(=O)Nc2ccc(C(F)(F)F)cc2)[C@@H](C)CN([C@@H](C)CO)C(=O)c2cc(NS(=O)(=O)c3cn(C)cn3)ccc2O1`, the “activity change, negative = inhibition” value is -0.19% (inactive).
In the case of `COc1ccccc1-c1ccc2c(c1)O[C@H](CN(C)Cc1ccc3c(c1)OCO3)[C@H](C)CN([C@@H](C)CO)S2(=O)=O`, the “activity change, negative = inhibition” value was -1.74% (inactive).
As for `C[C@@H]1CCCCO[C@H](CN(C)C(=O)NC2CCCCC2)[C@@H](C)CN([C@@H](C)CO)C(=O)c2cc(NC(=O)Nc3ccc(C(F)(F)F)cc3)ccc2O1`, the “activity change, negative = inhibition” value was -10.8% [at 16 µM] (inactive).
On to `C[C@@H]1CN([C@@H](C)CO)C(=O)Cc2cc(NS(=O)(=O)c3ccc(F)cc3)ccc2O[C@H]1CN(C)Cc1ccc(Oc2ccccc2)cc1`, for which the “activity change, negative = inhibition” value is -6.27% (inactive).

Source of the values: PubChem BioAssay.
